An excerpt weighted towards active compounds, which were near 8% of everything screened.
MCF10A rereplic: A quantitative high throughput screen for small molecules that induce DNA re-replication in MCF 10a normal breast cells | Potency, µM (titrated, usually from 46.1 µM), inactives show at the top dose activity, positive = re-replication, most hits filed as activators | MCF 10A DNA re-replication, Hoechst nuclear intensity, 48 h | 350,000 tested, 2.9% active; further: % of control where 0% means no effect; nearly all actives have a fitted effect of over 50% in size
KB-3-1 tox: qHTS assay for MDR1-selective chemotherapeutics: Primary screen using the parental adenocarcinoma cell KB-3-1; KB-3-1 viability, CellTiter-Glo ATP luminescence, 72 h; Potency, µM (doses to about 46.1 µM), hits mostly cytotoxic; 400,000 tested, 1.4% active; AID 1347075, 2019; further: on the % scale 0 is the no-effect control and ±100 the full control effect; nearly all actives have a fitted effect of over 60% in size
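Here the drug-naive KB-3-1 line serves as comparator for MDR sub-line selectivity; cells received compound titrations, 72 h at 37 °C, then CellTiter-Glo readout.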
HT1080 IDH1KD tx: qHTS for induction of synthetic lethality in tumor cells producing 2HG: qHTS for the HT-1080-IDH1KD cell line; AID 686971, 2013; Potency, µM (top dose mostly 46.1 µM), for inactives: at the top dose activity, negative = toxicity, most hits filed as cytotoxic; 360,000 tested, 2% active; HT-1080 IDH1 knockdown viability, ATP luminescence, 48 h;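 further: 0% = DMSO wells and -100% = cell-free medium wells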
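IDH1KD HT-1080 cells, 750/well, RPMI + 5% FBS; compound pinned after 2 h settling; 48 h, 37 °C; CellTiter-Glo luminescence; % activity normalised to DMSO and no-cell wells; curves fitted, classed by r2 and efficacy.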
KB-V1 cytotox: qHTS assay for MDR1-selective chemotherapeutics: Primary screen using the drug-selected MDR subline cells KB-V1; AID 1347076, 2019; Potency, µM (highest dose often 46.1 µM), actives largely listed as cytotoxic; KB-V1 MDR cells viability, CellTiter-Glo, 72 h; 400,000 tested, 3.4% active; further: on the % scale 0 is the no-effect control and ±100 the full control effect; nearly all actives have a fitted effect of over 60% in size
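Cytotoxicity toward P-gp-expressing KB-V1 cells was determined as loss of CellTiter-Glo luminescence after 72 h at 37 degrees C. Compounds were tested in quantitative HTS format across a concentration range, with curves fitted to normalized data.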
HT1080-NT tox: qHTS for induction of synthetic lethality in tumor cells producing 2HG: qHTS for the HT-1080-NT fibrosarcoma cell line | HT-1080-NT fibrosarcoma viability, CellTiter-Glo ATP luminescence, 48 h | Potency, µM (titrated, usually from 46.1 µM), for inactives: top-dose activity, negative = less viability, hits mostly cytotoxic | 360,000 tested, 1.6% active | AID 686970, 2013;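 further: NT is the 2HG producing partner of a matched IDH1 knockdown line; 0% = DMSO-treated cells and -100% = media-only wells without cells; nearly all actives have a fitted effect of over 55% in size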
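Viability by CellTiter-Glo luminescence after 48 h compound exposure at 37C of HT-1080-NT cells (750/well, RPMI, 5% FBS). % activity scaled between DMSO wells and medium-only wells, then curve-fitted and categorized by curve class.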
SW480 rereplic: A quantitative high throughput screen for small molecules that induce DNA re-replication in SW480 colon adenocarcinoma cells | SW480 DNA re-replication, Hoechst DNA content imaging, 48 h | 340,000 tested, 1.8% active | Potency, µM (doses to about 46.1 µM), for the others: top-dose re-replication activation, actives largely listed as activators | AID 624297, 2012; further: % of control where 0% means no effect; nearly all actives have a fitted effect of over 55% in size
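DNA re-replication was detected as more nuclei of elevated Hoechst intensity after 48 hr exposure to compound (23 nL pinned per well of 250 cells).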
The depositor's hits bear a star. The call rests on the fitted dose curve; in most records, active means well fitted curve in the direction sought with a large enough effect; inconclusive means small, poorly fitted or top-dose-only effect, or another doubt; inactive means no such curve, though single readings can be large; an effect the other way counts as inactive or inconclusive. Potency means the concentration at half of the fitted maximal effect.

For Cc1ccc(NNC(=O)c2ccno2)cc1C the results were MCF10A rereplic -6%, KB-3-1 tox 16µM*, HT1080 IDH1KD tx inconclusive, KB-V1 cytotox inactive, HT1080-NT tox inconclusive and SW480 rereplic 2%.
O=C(c1ccc(Cl)cc1)N1CCN(c2ccc([N+](=O)[O-])c(NCc3cccnc3)c2)CC1 was read as MCF10A rereplic 2%, KB-3-1 tox inactive, HT1080 IDH1KD tx -23%, KB-V1 cytotox 21µM*, HT1080-NT tox -26% and SW480 rereplic 10%.
`CCC(C)c1ccc(S(=O)(=O)N2CCN(CC(O)CN3CCOCC3)CC2)cc1` (centres undefined) gave MCF10A rereplic 9%, KB-3-1 tox inactive, HT1080 IDH1KD tx 0%, KB-V1 cytotox 5.8µM*, HT1080-NT tox 4% and SW480 rereplic -6%.
`COc1ccc(-c2c[n+]3c(n2-c2ccccc2)SCC3)cc1OC` gave MCF10A rereplic 0%, KB-3-1 tox inactive, HT1080 IDH1KD tx 8%, KB-V1 cytotox inactive, HT1080-NT tox 7% and SW480 rereplic -5%.
Cc1ccc([N+](=O)[O-])cc1NC(=O)Nc1onc(C)c1C was read as MCF10A rereplic 1%, KB-3-1 tox inactive, HT1080 IDH1KD tx 0%, KB-V1 cytotox inactive, HT1080-NT tox -2% and SW480 rereplic -5%.
Cc1cc(NC(=O)c2coc(=O)c(Br)c2)ccc1C(C)C was read as MCF10A rereplic inconclusive, KB-3-1 tox inactive, HT1080 IDH1KD tx 21µM*, KB-V1 cytotox inactive, HT1080-NT tox inconclusive and SW480 rereplic inconclusive.
For COc1ccc(C=NC(CO)C(O)c2ccc([N+](=O)[O-])cc2)cc1 (centres undefined) the results were MCF10A rereplic 3%, KB-3-1 tox inactive, HT1080 IDH1KD tx 14%, KB-V1 cytotox inconclusive, HT1080-NT tox 22% and SW480 rereplic -4%.
Screening COc1ccc(C=C2CS(=O)(=O)CC(=Cc3ccc(OC)cc3)C2=O)cc1 returned KB-3-1 tox inconclusive, HT1080 IDH1KD tx 3.7µM*, KB-V1 cytotox inconclusive and HT1080-NT tox inconclusive.
Screening O=C(CCl)Nc1cc(SCC(O)CO)cc([N+](=O)[O-])c1 (centres undefined) returned MCF10A rereplic inconclusive, KB-3-1 tox 5.8µM*, HT1080 IDH1KD tx 1.6µM*, KB-V1 cytotox inconclusive, HT1080-NT tox 1.8µM* and SW480 rereplic 5.8µM*.
`CCOc1ccc(CCNC(=O)COC(=O)CCc2cc(OC)c(OC)c(OC)c2)cc1OCC` gave MCF10A rereplic 15%, KB-3-1 tox inactive, HT1080 IDH1KD tx 5%, KB-V1 cytotox inactive, HT1080-NT tox 0% and SW480 rereplic -7%.
`N#Cc1ccc(NC(=O)COC(=O)C2Cc3ccccc3CN2C(=O)c2ccccc2)cc1` (centres undefined) gave MCF10A rereplic 13%, KB-3-1 tox inactive, HT1080 IDH1KD tx 1%, KB-V1 cytotox inactive, HT1080-NT tox -16% and SW480 rereplic 5%.
`O=C(NC(Cc1ccccc1)C(=O)O)c1ccco1` (centres undefined) gave MCF10A rereplic 1%, KB-3-1 tox inactive, HT1080 IDH1KD tx -8%, KB-V1 cytotox inactive, HT1080-NT tox 0% and SW480 rereplic inconclusive.
`CCNS(=O)(=O)c1ccc(CCC(=O)N2CCN(Cc3ccccc3)CC2)cc1` gave MCF10A rereplic -6%, KB-3-1 tox inactive, HT1080 IDH1KD tx 11%, KB-V1 cytotox inactive, HT1080-NT tox 2% and SW480 rereplic -13%.
`O=C(C1=C(O)C(=O)N(CCc2ccccc2)C1c1cccs1)c1ccco1` (centres undefined) gave MCF10A rereplic -2%, KB-3-1 tox inactive, HT1080 IDH1KD tx -2%, KB-V1 cytotox inconclusive, HT1080-NT tox -7% and SW480 rereplic -8%.
Screening COc1ccc(/C=C/c2cc(-c3ccc(C)cc3)o[n+]2C)cc1 returned MCF10A rereplic inconclusive, KB-3-1 tox inconclusive, HT1080 IDH1KD tx 6.5µM*, KB-V1 cytotox inactive, HT1080-NT tox 15µM* and SW480 rereplic inconclusive.
Screening N#CC1=C(N)Oc2c(ccc3ccccc23)C1c1cccs1 (centres undefined) returned MCF10A rereplic inconclusive, KB-3-1 tox 0.89µM*, HT1080 IDH1KD tx 1.3µM*, KB-V1 cytotox 5µM*, HT1080-NT tox 2µM* and SW480 rereplic 0.56µM*.
O=C(Nc1ccc(Cl)c(Cl)c1)Nc1ccc(Br)cc1F was read as MCF10A rereplic inconclusive, KB-3-1 tox inconclusive, HT1080 IDH1KD tx 16µM*, KB-V1 cytotox inconclusive and HT1080-NT tox inconclusive.
`COc1cccc(Oc2coc3cc(OC(=O)N4CCOCC4)ccc3c2=O)c1` gave MCF10A rereplic -4%, KB-3-1 tox inactive, HT1080 IDH1KD tx -2%, KB-V1 cytotox inconclusive, HT1080-NT tox -15% and SW480 rereplic inconclusive.
`Cn1c(=O)cc(SCC(=O)Nc2ccc3c(c2)OCO3)c2ccccc21` gave MCF10A rereplic 13%, KB-3-1 tox inactive, HT1080 IDH1KD tx -1%, KB-V1 cytotox inconclusive, HT1080-NT tox 18% and SW480 rereplic 3%.
For FC(F)(F)c1cccc(Oc2nc(-c3ccccc3)nnc2C(F)(F)F)c1 the results were MCF10A rereplic 15µM*, KB-3-1 tox inactive, HT1080 IDH1KD tx 0%, KB-V1 cytotox inactive, HT1080-NT tox -3% and SW480 rereplic -2%.
`O=C(NCCO)c1c(-c2ccc3c(c2)OCO3)noc1-c1ccsc1` gave MCF10A rereplic 2%, KB-3-1 tox inactive, HT1080 IDH1KD tx 6%, KB-V1 cytotox inactive, HT1080-NT tox 8% and SW480 rereplic 1%.
O=C(NCCN1CCN(c2cccc(Cl)c2)CC1)c1ccc(CSc2nc3ccncc3[nH]2)cc1 was read as MCF10A rereplic 18µM*, KB-3-1 tox inconclusive, HT1080 IDH1KD tx inconclusive, KB-V1 cytotox inactive, HT1080-NT tox inconclusive and SW480 rereplic 16%.

Screening results: PubChem BioAssay, National Center for Advancing Translational Sciences (NCATS)
